# From PubChem
# GLP1R cytotox: cytotoxic in the GLP-1 receptor inverse agonist counter-screen. hit rate 0.13% among 410,000. Potency, µM (top dose mostly 38.3 µM), usual class: inhibitors. HEK293 cAMP-luciferase reporter cells, luminescence, 24 h;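 further: loss of luciferase light is scored as toxicity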
#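 MLSMR compounds, 24 hr on cells at 37 deg C/5% CO2; luminescence after luciferase reagent (12 min RT). Inhibition counted as the undesired cytotoxic outcome.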
# GLP1R ag: agonists of human GLP-1 receptor; P43220; HEK293 GLP-1R CRE-luciferase, luminescence, 4-6 h; cells express a hypersensitive GLP-1R form; Potency, µM (series often up to 45.6 µM), usual class: activators; hit rate 0.007% among 380,000; AID 624172
# Target sequence (P43220 whole entry, looked up): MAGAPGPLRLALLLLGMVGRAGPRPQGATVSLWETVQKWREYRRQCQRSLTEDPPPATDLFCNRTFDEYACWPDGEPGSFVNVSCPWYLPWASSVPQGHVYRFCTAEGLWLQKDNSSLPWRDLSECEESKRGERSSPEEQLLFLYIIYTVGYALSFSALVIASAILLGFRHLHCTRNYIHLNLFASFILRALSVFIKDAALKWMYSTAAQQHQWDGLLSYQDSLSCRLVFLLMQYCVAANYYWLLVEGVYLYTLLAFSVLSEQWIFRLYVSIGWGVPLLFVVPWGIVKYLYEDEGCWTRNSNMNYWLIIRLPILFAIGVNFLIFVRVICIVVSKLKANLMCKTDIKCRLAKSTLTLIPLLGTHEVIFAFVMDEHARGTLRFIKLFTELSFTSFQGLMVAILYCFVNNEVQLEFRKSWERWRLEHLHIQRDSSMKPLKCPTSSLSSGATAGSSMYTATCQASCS
# BRCA1 expr act: increases BRCA1 expression; Potency, µM (titrated, usually from 46.1 µM), most hits filed as activators; AID 624202; hit rate 1.1% among 380,000; MCF7-BRCA1-FFLuc reporter, luminescence, 48 h; response scale: scaled: vehicle 0%, 10 µM genistein 100%; further: nearly all actives have a fitted effect of over 80% in size
#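 Cells: MCF7-BRCA1-FFLuc, 2000/well. Exposure: 48 h, 37 °C, 5% CO2. Read: luminescence, 15 min post-substrate. Controls: genistein 10 microM (maximal activation), DMSO (neutral).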
# Mito fusion act: inhibitors of mitochondrial division or activators of mitochondrial fusion; S. cerevisiae fusion-defective mutant growth rescue, CellTiterGlo 48 h; Potency, µM (doses to about 46.1 µM), actives largely listed as activators; hit rate 0.23% among 320,000; AID 485298; further: nearly all actives have a fitted effect of over 45% in size
#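 Read-out: ATP-based luminescence (CellTiterGlo, 10 min ambient) reporting growth of fusion-defective ts yeast after 48 hours at 37C on glycerol/ethanol YPEG medium in the presence of compound.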
# GLP-1R inv ag: acts as inverse agonist at human GLP-1 receptor; HEK293 GLP-1R CRE-luciferase, luminescence, 24 h; GLP-1R form is constitutively active; Potency, µM (series often up to 38.3 µM), hits mostly inhibitors; hit rate 1.6% among 410,000; AID 624417; further: nearly all actives have a fitted effect of over 55% in size
#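 qHTS in 1536-well format: reporter HEK293 cells expressing constitutive GLP-1R activity in DMEM + 10% Nu serum, 24 hr with compounds at 37 deg C, luminescence read after 12 min with detection reagent.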
# A number is an active result; 0 = inactive; ? = inconclusive; - = no result shown. Sampled rows, rich in hits. Any-hit rate of the full collection: about 2.8%. The call rests on the fitted dose curve; in most records, active means well fitted curve in the direction sought with a large enough effect; inconclusive means small, poorly fitted or top-dose-only effect, or another doubt; inactive means no such curve, though single readings can be large; an effect the other way counts as inactive or inconclusive.
SMILES,GLP1R cytotox,GLP1R ag,BRCA1 expr act,Mito fusion act,GLP-1R inv ag
CC(C)=CC(=O)Nc1ccc(OCc2ccccc2)cc1,0,0,2.8µM,0,?
COc1ccccc1NC(=S)N/N=C/c1ccc(O)cc1,0,0,3.2µM,0,?
COc1ccc2cc(C[C@@H]3CC[C@@H](CO)O3)ccc2c1,0,0,2.8µM,-,0
COc1cc(C)ccc1OCCOc1ccccc1Cl,0,0,?,0,?
Cc1nc(N/N=C/c2ccc(O)cc2)c2cnn(-c3ccccc3)c2n1,0,0,0,0,?
CCOC(=O)/C(=N\Nc1cc(C(F)(F)F)ccc1Cl)N(CC)CC,0,0,0,0,0
Cc1nc(NN)c2c3c(sc2n1)COC(C)(C)C3,0,0,0,0,0
Cc1nn(-c2ccccc2)c(/N=C/c2ccc(O)cc2)c1-c1ccccc1,0,0,5.62µM,0,?
O=C(c1ccccc1)N1CCN(c2nc3ccc([N+](=O)[O-])cc3s2)CC1,0,0,0,0,?
C=CCn1c(N)c(C(=O)Nc2ccc(C)cc2)sc1=S,0,0,1.26µM,0,0
C=CCn1c(Cc2cccs2)nnc1SCC(=O)c1cccc(Br)c1,0,0,0,0,5.62µM
O=C(NC(=S)Nc1ccccc1N1CCOCC1)c1cccc([N+](=O)[O-])c1,?,0,0,0,3.55µM
Cc1[nH]c2ccc(C(=O)OCC(=O)Nc3cccc(S(N)(=O)=O)c3)cc2c1C,0,0,0,0,0
Cc1cc(C)c(C#N)c(SCc2cn3c(C)cccc3n2)n1,0,0,0,0,0
Oc1ccc(/C=N/NC(=S)N/N=C/c2ccc(O)cc2)cc1,?,0,8.9µM,0,0
Cc1ccc(NC(=O)CN(C)C(=O)c2cc(-c3cccs3)nn2-c2ccccc2)cc1,0,0,0,0,7.94µM
CCOC(=O)c1ccc(N2C(=O)CC(SCC(N)C(=O)OCC)C2=O)cc1 (centres undefined),0,0,0,0,0
COc1ccc(Nc2ccnc3ccccc23)cc1,0,0,0,0,?
COc1ccc(NC(=O)Nc2ccccc2OC)cc1,0,0,14µM,0,0
CC(=O)c1ccc(OCC(O)COc2ccc(C(C)=O)cc2)cc1,0,0,0,0,0
CSc1ccccc1OCc1cc(C(=O)N2CCCC(C)C2)no1 (centres undefined),0,0,?,0,?
Cc1nnc(NC(=O)CCC(=O)NC2CCCCCCC2)s1,0,0,0,0,0
FC(F)(F)c1cccc(NC(=S)NC(c2ccccc2)c2ccccc2)c1,0,0,0,0,2.8µM
O=C(NCCc1ccccc1)C1CCCN1S(=O)(=O)c1cccc2nsnc12 (centres undefined),0,0,0,0,0
CCCC[n+]1c(-c2ccc(Cl)cc2Cl)csc1Nc1ccccc1,0,0,0,0,?
SMILES,GLP1R cytotox,GLP1R ag,BRCA1 expr act,Mito fusion act,GLP-1R inv ag
O=C1C(Cc2ccccc2)Nc2ncnc(N3CCN(c4ccccc4)CC3)c2N1Cc1ccccc1 (centres undefined),0,0,0,0,?
CN(C)CCCNc1oc(-c2ccc(Cl)cc2)nc1C#N,0,0,0,0,5µM
C[C@@H]1CN([C@@H](C)CO)C(=O)CCCn2nncc2CO[C@H]1CN(C)C(=O)Nc1ccc(-c2cccs2)cc1,0,0,0,-,0
CCOc1ccc(-c2nc(C#N)c(NC3CC3)o2)cc1,0,0,10µM,0,0
COc1ccc(C)c2sc(=NC(=O)c3ccc(C(C)=O)cc3)n(C)c12,0,0,0.794µM,0,0
O=C(O)CC(NC(=O)C1CCCCC1)c1cc([N+](=O)[O-])ccc1Cl (centres undefined),0,0,0,0,0
CCN(C(=O)c1cccs1)c1nc(-c2ccc(OC)cc2)cs1,0,0,12.6µM,0,0
Cc1nn(-c2ccccc2)c(Cl)c1C(=O)Nc1nnc(C2CCCCC2)s1,0,0,0,0,8.9µM
COc1ccc2oc(C(=O)C3CC3)c(N)c2c1,0,0,6.3µM,0,0
CCCn1c(=O)c2c(nc3n2CCCN3CCc2ccccc2)n(C)c1=O,0,0,0,0,?
CCN(CC)CCNc1ccc(C)c2sc3ccc(O)cc3c(=O)c12,?,0,0,-,10µM
Nc1nc(SCC(=O)Nc2ccc(OCc3ccccc3)cc2)n[nH]1,0,0,10µM,0,0
Cn1c2ccccc2c(=O)c2c(=O)n(-c3ccc(F)cc3)c(-c3cccs3)nc21,0,0,0,0,0
Cc1ccc(C)c2sc(N3CCN(C(=O)c4ccc([N+](=O)[O-])o4)CC3)nc12,0,0,0,20µM,0
CC(C)COc1ccc(C(=O)NCC2OCCc3ccccc32)cc1 (centres undefined),0,-,-,-,0
COc1ccc(Nc2nc(CC(C)=O)ns2)cc1OC,0,0,0,0,0
COc1ccc(-c2cc(C(=O)Oc3ccccc3)c3cc(C)ccc3n2)cc1,0,-,-,-,?
NC(CSC1(c2ccc(Cl)cc2)c2ccccc2-c2ccccc21)C(=O)O (centres undefined),0,0,0,-,7.9µM
Cc1nnc(NC(=O)c2ccc3c(c2)NC(=O)CS3)s1,0,0,0,0,0
O=C(c1ccc([N+](=O)[O-])cc1)n1nc(-c2ccccc2)nc1NCc1ccccc1,0,0,0,0,0
Clc1ccccc1Cn1c(-c2cccs2)nc2ccccc21,0,0,0,-,0
COc1ccc2cc(C3=CC(=O)CC(C)(C)C3=O)ccc2c1,0,0,13µM,-,0
O=C1CC(N(CCc2ccccc2)C(=S)Nc2cc(Cl)ccc2Cl)C(=O)N1c1c(Cl)cccc1Cl (centres undefined),0,0,0,0,4.5µM
Cc1csc(Nc2nc(N)c(C(=O)Nc3ccccc3)o2)n1,0,0,7.9µM,0,0
O=C(c1cccs1)N1CCn2c1nc1ccccc12,0,0,2.8µM,0,0
Cc1ccc(C(=O)c2cncc(Br)c2)cc1,0,0,0,0,?
CCOc1cc(C)nc(N2CCCC(C(=O)NCc3ccccc3F)C2)n1 (centres undefined),0,0,0,0,0
CCNC(=S)N/N=C/c1cc(C)ccc1C,5.6µM,0,0,0,4.5µM
